In PubChem BioAssay (NCI):
The panel holds about 83,000 compounds, 20% with a hit somewhere; the sample as a whole holds those more often.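 Growth was measured after 48 h exposure to one concentration of compound in 96-well plates. Values under 10 count as active.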 A number with no mark means an inactive call. Active and inactive are the calls of the source.

Experiments:
Assay in all cases: NCI-60 one-dose screen, 48 h (100 = growth as untreated, 0 = no growth, -100 = all killed)
Settings in all cases: 10 µM unless noted
NCI-H23 lung = system: NCI-H23 lung
NCI-H226 lung = system: NCI-H226 lung
NCI-H322M lung = system: NCI-H322M lung
NCI-H460 lung = system: NCI-H460 lung
HOP-92 NSCLC = system: HOP-92 NSCLC
NCI-H522 lung = system: NCI-H522 lung
COLO 205 colon = system: COLO 205 colon
DU-145 prostate = system: DU-145 prostate
K-562 leukemia = system: K-562 leukemia
MALME-3M melanoma = system: MALME-3M melanoma
MDA-MB-231 breast = system: MDA-MB-231 breast
RXF 393 renal = system: RXF 393 renal
SF-268 CNS = system: SF-268 CNS
SF-295 CNS = system: SF-295 CNS
SF-539 CNS = system: SF-539 CNS
UACC-257 melanoma = system: UACC-257 melanoma
M14 melanoma = system: M14 melanoma
A549/ATCC NSCLC = system: A549/ATCC NSCLC
786-0 renal = system: 786-0 renal

SMILES | growth (NCI-H23 lung) | growth (NCI-H226 lung) | growth (NCI-H322M lung) | growth (NCI-H460 lung) | growth (HOP-92 NSCLC) | growth (NCI-H522 lung) | growth (COLO 205 colon) | growth (DU-145 prostate) | growth (K-562 leukemia) | growth (MALME-3M melanoma) | growth (MDA-MB-231 breast) | growth (RXF 393 renal) | growth (SF-268 CNS) | growth (SF-295 CNS) | growth (SF-539 CNS) | growth (UACC-257 melanoma) | growth (M14 melanoma) | growth (A549/ATCC NSCLC) | growth (786-0 renal)
COC(=O)C1NC(=S)N(c2ccc(Cl)cc2)C1/C=C/c1ccccc1 (stereo unspecified) | 91% | 104% | 110% | 109% | 78.6% | 93.7% | 108% | 100% | 106% | 103% | 95% | 110% | 101% | 91% | 94.6% | 99.3% | 87.1% | – | –
Cn1c2c(Cl)c(Cl)ccc2c2cc(N)[nH]c(=O)c21 | 76.2% | 59.2% | 103% | 81.9% | 29.9% | 92.4% | 92.1% | 84.2% | – | 102% | 68.5% | – | 80.9% | 53.7% | 82.8% | 97.9% | 97.8% | 15.1% | 70.2%
C[C@@H]1CN(Cc2ccc(/C=C/c3n[nH]c4ccc5nc(-c6cn[nH]c6C(F)(F)F)c6c(c5c34)CCCC6)cc2)C[C@H](C)O1 | 31.9% | 45.3% | 45.1% | -4.09% (active) | 41.4% | 21% | 1.61% (active) | 27.7% | 10.4% | 41.2% | 12.9% | – | 36.5% | 38.4% | 7.28% (active) | 75.5% | 18.9% | 25.3% | 26.6%
CNC(=O)NCC1OC(n2cnc3c(NC(=O)Nc4ccccc4)ncnc32)C(O[Si](C)(C)C(C)(C)C)C1O[Si](C)(C)C(C)(C)C (stereo unspecified) | 36.3% | 49% | 87.3% | -6.74% (active) | -2.68% (active) | – | -100% (active) | 52.2% | 34.5% | 48.9% | 37.7% | -37% (active) | 36% | 45.1% | 33.4% | 42.8% | 33% | 23% | 16.5%
COc1ccc(/C(C)=N/NC(=O)CSc2nc3ccccc3c(=O)n2Cc2ccc(S(N)(=O)=O)cc2)c(OC)c1 | 101% | 93.9% | 94.8% | 102% | 112% | 96% | 118% | 108% | 94.9% | 102% | 96.2% | 102% | 91.8% | 98.7% | 100% | 107% | 104% | 102% | 105%
CN(C)C(=O)c1cc2cnc(Nc3ccc(-c4csc5c(=O)cc(N6CCOCC6)oc45)cc3)nc2n1C1CCCC1 | -10.2% (active) | 2.17% (active) | -29% (active) | -26.4% (active) | -3.68% (active) | -65.1% (active) | -84.3% (active) | -97.1% (active) | 2.96% (active) | -67.9% (active) | -7.21% (active) | -85.8% (active) | -2.94% (active) | -36.9% (active) | -70.2% (active) | -81.5% (active) | -73.4% (active) | -36.8% (active) | -1.22% (active)
O=C(c1ccccc1)N1N=C(c2ccc(-n3ccc(C(F)(F)F)n3)cc2)CC1c1ccc[nH]1 (stereo unspecified) | 96.4% | 95.1% | 80.6% | 100% | 113% | 76.5% | 101% | 104% | 65.1% | 93.6% | 97.6% | 97.1% | 98.6% | 97.1% | 92.6% | 90.1% | 79% | 82% | 87.3%
CCCCCCCCOc1ccc(/C=N/Nc2cc(C)nc3ccc(Cl)cc23)cc1 | 65.2% | 87.2% | 42.2% | -63.4% (active) | 67.3% | -56.7% (active) | -36.2% (active) | -87.3% (active) | -52.6% (active) | 91% | -59.3% (active) | -68.9% (active) | 104% | -72.8% (active) | -81% (active) | 116% | 87.7% | -37.3% (active) | -94% (active)
